The text below walks through data of PubChem BioAssay (Tox21).

The nature of assay [1]: qHTS assay for small molecule agonists of the p53 signaling pathway (AID 651631; calls by dose curve; note: nearly all actives have a fitted effect of over 15% in size; note: potency is the fitted concentration of half-maximal effect). The method, boiled down: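 p53RE-bla HCT-116 cells; compounds 16 h, 37 °C; LiveBLAzer B/G FRET substrate 2 h RT; fluorescence intensity read-out, qHTS format.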
On the technique in general: Quantitative high-throughput screening tests each substance at several concentrations.

A short description of assay [2]: qHTS assay for small molecules that induce genotoxicity in human embryonic kidney cells expressing luciferase-tagged ATAD5 - cell viability (AID 651634; calls by dose curve; note: nearly all actives have a fitted effect of over 25% in size; note: potency is the fitted concentration of half-maximal effect). The method, boiled down: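 HEK293T cells expressing luciferase-tagged ATAD5 were exposed to compound or DMSO for 15.5 hr at 37C, 5% CO2. Viability was then read as live-cell protease activity by CellTiter-Fluor fluorescence after 30 min at 37C.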

Assay [3] in a line: qHTS assay for small molecule disruptors of the mitochondrial membrane potential (AID 720635). Note: potency is the fitted concentration of half-maximal effect. The method, boiled down:
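Mitochondrial membrane potential tracked with Mito-MPS dye, red aggregates (ex 540/em 590 nm) against green monomers (ex 490/em 535 nm). Compound treatment 1 hr at 37C, dye 30 min in HepG2.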

A short description of assay [4]: qHTS assay to test for compound auto fluorescence at 590 nm (red) in HepG2 cells (AID 720674). The method, boiled down:
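Red autofluorescence (Ex/Em 540/590 nm, Rose Bengal sodium equivalents) was measured in HepG2 cells, 2,000 per well in MEM plus 10% FBS, plated overnight at 37 C. Readings were taken 1 hr after adding 23 nL compound or DMSO, at 37 C and 5% CO2.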

Assay [5] is described as follows: qHTS assay to test for compound auto fluorescence at 535 nm (green) in HEK293 cells (AID 720680).
Assay [6] can be described thus: qHTS assay to test for compound auto fluorescence at 590 nm (red) in HEK293 cell free culture (AID 720683). Summed up: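 Red-channel autofluorescence of compounds in culture medium (DMEM, 10% FBS), no cells, measured at 540/590 nm. Rose Bengal sodium is the reference fluorophore for equivalence.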
A short description of assay [7]: qHTS assay to identify small molecule antagonists of the glucocorticoid receptor (GR) signaling pathway - cell viability counter screen (AID 720693). Note: nearly all actives have a fitted effect of over 55% in size. Note: potency is the fitted concentration of half-maximal effect.
Assay [8] is described as follows: qHTS assay to identify small molecule antagonists of the thyroid receptor (TR) signaling pathway - cell viability counter screen (AID 743064). Note: nearly all actives have a fitted effect of over 50% in size. Note: potency is the fitted concentration of half-maximal effect. Summed up: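 GH3.TRE-Luc cells, 4 h pre-plating; cpd + T3 1 nM final; 37 °C 23.5 h; CellTiter-Fluor 30 min; fluorescence read.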
The nature of assay [9]: qHTS assay to identify small molecule antagonists of the thyroid receptor (TR) signaling pathway (AID 743065). Note: nearly all actives have a fitted effect of over 55% in size. Note: potency is the fitted concentration of half-maximal effect. Summed up:
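Antagonism measured as loss of luciferase signal in GH3 cells stably carrying a TRE-luciferase reporter, co-treated with compound and T3 (1 nM final) for 23.5 h at 37 C. Viability was read in the same well by CellTiter-Fluor.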

Assay [10] deals with thyroid hormone receptor (rat, GH3 cells). Kind of assay: qHTS assay to identify small molecule agonists of the thyroid receptor (TR) signaling pathway (AID 743066; calls by dose curve).
Assay [11] concerns the target Estrogen receptor (Homo sapiens) (UniProt P03372). Kind of assay: qHTS assay to identify small molecule agonists of the estrogen receptor alpha (ER-alpha) signaling pathway (AID 743075; calls by dose curve;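 note: HEK293 GripTite cells with ER-alpha and UAS-driven beta-lactamase reporter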; note: potency is the fitted concentration of half-maximal effect).
For assay [12] the target is unchanged. The assay can be described thus: qHTS assay to identify small molecule agonists of the estrogen receptor alpha (ER-alpha) signaling pathway using the BG1 cell line (AID 743079). Note: nearly all actives have a fitted effect of over 20% in size. Note: potency is the fitted concentration of half-maximal effect.
Assay [13] is described as follows: qHTS assay to identify small molecule antagonists of the estrogen receptor alpha (ER-alpha) signaling pathway using the BG1 cell line (AID 743080; calls by dose curve;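 note: BG1 cells stimulated with 17beta-estradiol alongside compound; nearly all actives have a fitted effect of over 25% in size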; note: potency is the fitted concentration of half-maximal effect). The method, boiled down:
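After 5 days in phenol-red-free 10% charcoal-stripped FBS medium, BG1-Luc-4E2 cells were seeded, left 24 h at 37 C, co-treated with compounds and 17beta-estradiol for 21.5 h, then assayed for viability and luciferase.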

A short description of assay [14]: qHTS assay to identify small molecule antagonists of the estrogen receptor alpha (ER-alpha) signaling pathway using the BG1 cell line - cell viability counter screen (AID 743081).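 Note: compound given together with 17beta-estradiol as the ER stimulus; series mostly up to about 70 µM; nearly all actives have a fitted effect of over 45% in size.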
A short description of assay [15]: qHTS assay to identify small molecule that activate the aryl hydrocarbon receptor (AhR) signaling pathway - cell viability counter screen (AID 743086). Note: nearly all actives have a fitted effect of over 45% in size. Note: potency is the fitted concentration of half-maximal effect. The method, boiled down:
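Cytotoxicity counter screen: CellTiter-Fluor signal (30 min, 37 C) in 4000 HepG2 cells/well carrying the DRE-luciferase reporter, following 24 h compound exposure at 37 C.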

Assay [16] has as its target Peroxisome proliferator-activated receptor gamma (Homo sapiens) (UniProt P37231). The assay can be described thus: qHTS assay to identify small molecule agonists of the peroxisome proliferator-activated receptor gamma (PPARg) signaling pathway (AID 743094; active = well fitted activation curve with a large enough effect in the signal ratio in the repeat runs, not every such curve was filed as active; inconclusive = weak or mixed curves, or effect the other way; inactive = no such curve, though single readings can be large or run the other way; the % refers to the signal ratio). The method, boiled down:
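GeneBLAzer PPARg UAS-bla HEK293H cells carrying a stably integrated beta-lactamase reporter were pre-incubated 5 h at 37C, then exposed to compounds in DMSO for 17 h at 37C; LiveBLAzer B/G FRET substrate was added for 1 h at room temperature and fluorescence read.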

The nature of assay [17]: qHTS assay to identify small molecule phospholipidosis (PLD) inducers (AID 1259344; active = well fitted curve in the direction sought with a large enough effect; inconclusive = small, poorly fitted or top-dose-only effect, or another doubt; inactive = no such curve, though single readings can be large; an effect the other way counts as inactive or inconclusive). The method, boiled down: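 Phospholipidosis is scored by imaging LipidTOX-stained pits in HepG2 cells exposed to compound for 24 h at 37 C; pit counts and integrated intensities per well and per cell serve as outputs.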
Assay [18] in a line: qHTS assay for identifying genotoxic compounds that show differential cytotoxicity against isogenic chicken DT40 cell lines with known DNA damage response pathways - Rev3 mutant cell line (AID 743014). Note: nearly all actives have a fitted effect of over 55% in size. Note: potency is the fitted concentration of half-maximal effect.
The target in assay [19] is Glucocorticoid receptor (Homo sapiens) (UniProt P04150). The assay can be described thus: qHTS assay to identify small molecule agonists of the glucocorticoid receptor (GR) signaling pathway (AID 720691; active = well fitted activation curve with a large enough effect in the signal ratio in the repeat runs, not every such curve was filed as active; inconclusive = weak or mixed curves, or effect the other way; inactive = no such curve, though single readings can be large or run the other way; the % refers to the signal ratio). Summed up: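 GR-bla HeLa cells (beta-lactamase reporter under glucocorticoid response element) were plated 4 h at 37 C/5% CO2, given compounds in DMSO, and incubated 18 h at 37 C. LiveBLAzer B/G FRET substrate was added for 2 h at room temperature, then fluorescence intensity read.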
Chain of Glucocorticoid receptor (Homo sapiens) (P04150 whole entry, looked up): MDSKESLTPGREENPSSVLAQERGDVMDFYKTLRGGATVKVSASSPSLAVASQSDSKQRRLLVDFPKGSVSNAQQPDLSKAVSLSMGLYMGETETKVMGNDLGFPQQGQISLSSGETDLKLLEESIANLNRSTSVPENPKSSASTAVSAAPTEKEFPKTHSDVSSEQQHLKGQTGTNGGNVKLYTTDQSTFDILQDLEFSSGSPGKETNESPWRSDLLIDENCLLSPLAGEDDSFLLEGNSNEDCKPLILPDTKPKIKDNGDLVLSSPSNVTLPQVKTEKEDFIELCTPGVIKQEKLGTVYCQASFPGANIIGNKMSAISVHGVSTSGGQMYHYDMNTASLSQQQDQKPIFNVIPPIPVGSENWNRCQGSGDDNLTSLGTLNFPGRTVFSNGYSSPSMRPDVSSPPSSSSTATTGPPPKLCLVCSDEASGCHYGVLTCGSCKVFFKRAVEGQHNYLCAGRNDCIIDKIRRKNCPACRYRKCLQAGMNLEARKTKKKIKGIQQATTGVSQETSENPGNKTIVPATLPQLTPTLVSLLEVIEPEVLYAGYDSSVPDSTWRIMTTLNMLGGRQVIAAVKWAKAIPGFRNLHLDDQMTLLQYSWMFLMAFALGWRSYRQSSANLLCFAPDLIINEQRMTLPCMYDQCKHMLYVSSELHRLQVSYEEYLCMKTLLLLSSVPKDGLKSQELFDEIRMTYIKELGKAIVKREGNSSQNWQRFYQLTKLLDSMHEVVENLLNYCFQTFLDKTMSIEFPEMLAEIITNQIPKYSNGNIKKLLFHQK

The target is the same in assay [20]. Kind of assay: qHTS assay to identify small molecule antagonists of the glucocorticoid receptor (GR) signaling pathway (AID 720692; active = well fitted inhibition curve with a large enough effect in the signal ratio in the repeat runs, not every such curve was filed as active; inconclusive = weak or mixed curves, or effect the other way; inactive = no such curve, though single readings can be large or run the other way; the % refers to the signal ratio; note: potency is the fitted concentration of half-maximal effect). Summed up: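 GR-bla HeLa cells (beta-lactamase reporter under glucocorticoid response element) were pre-plated 4 h at 37 C, treated with compounds plus 5 nM dexamethasone (final) for 18 h, then read by LiveBLAzer B/G FRET fluorescence after 2 h.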

“And” between values parts separate entries of the source, which are not always exact repeats. Identical values can stand only once. Unmarked numbers belong to inactive results. The source made the active and inactive calls. Unless noted, calls come from the whole dose curve; as a rule, active = well fitted curve in the direction sought with a large enough effect in the repeat runs; inconclusive = weak or mixed curves; inactive = no such curve, though single readings can be large; an effect the other way counts as inactive or inconclusive.
% is set by controls: 0 for no effect and ±100 for the full control effect.

Chain of Estrogen receptor (Homo sapiens) (P03372 whole entry, looked up): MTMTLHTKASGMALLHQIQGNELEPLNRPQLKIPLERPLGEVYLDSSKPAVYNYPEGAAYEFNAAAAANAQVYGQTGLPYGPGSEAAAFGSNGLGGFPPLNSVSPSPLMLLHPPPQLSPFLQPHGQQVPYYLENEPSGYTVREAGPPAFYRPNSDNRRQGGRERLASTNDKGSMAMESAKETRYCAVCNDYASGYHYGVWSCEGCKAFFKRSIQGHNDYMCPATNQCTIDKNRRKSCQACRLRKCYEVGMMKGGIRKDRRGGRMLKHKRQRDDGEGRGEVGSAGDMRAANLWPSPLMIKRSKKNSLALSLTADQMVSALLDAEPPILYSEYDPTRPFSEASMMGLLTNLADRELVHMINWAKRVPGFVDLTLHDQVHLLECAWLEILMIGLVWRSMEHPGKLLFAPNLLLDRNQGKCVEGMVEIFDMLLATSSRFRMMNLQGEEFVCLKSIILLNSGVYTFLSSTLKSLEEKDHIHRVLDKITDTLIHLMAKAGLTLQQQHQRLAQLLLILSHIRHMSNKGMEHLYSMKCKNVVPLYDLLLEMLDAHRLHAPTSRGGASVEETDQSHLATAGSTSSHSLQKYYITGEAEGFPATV
Chain of Peroxisome proliferator-activated receptor gamma (Homo sapiens) (P37231 whole entry, looked up): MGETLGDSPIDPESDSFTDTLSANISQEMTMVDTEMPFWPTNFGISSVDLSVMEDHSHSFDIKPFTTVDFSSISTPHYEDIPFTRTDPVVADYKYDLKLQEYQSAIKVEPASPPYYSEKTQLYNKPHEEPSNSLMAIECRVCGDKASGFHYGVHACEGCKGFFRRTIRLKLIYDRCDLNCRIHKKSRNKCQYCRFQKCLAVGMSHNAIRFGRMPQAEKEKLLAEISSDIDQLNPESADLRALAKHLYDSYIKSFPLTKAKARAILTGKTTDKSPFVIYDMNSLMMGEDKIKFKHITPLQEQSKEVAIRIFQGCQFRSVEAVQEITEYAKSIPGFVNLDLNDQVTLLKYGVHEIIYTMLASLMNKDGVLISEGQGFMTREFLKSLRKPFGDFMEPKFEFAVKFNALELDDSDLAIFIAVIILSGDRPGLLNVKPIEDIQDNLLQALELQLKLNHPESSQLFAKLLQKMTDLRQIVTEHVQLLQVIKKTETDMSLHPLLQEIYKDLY

In the case of `COC(=O)[C@H]1[C@@H](OC(=O)c2ccccc2)C[C@@H]2CC[C@H]1N2C`, the Potency result in assay [1], in [2], in assay [3], in [5], in assay [7] and in assay [8] was “inactive” each time. Further, the Potency entry in [9], in [10], in assay [11], in assay [12], in assay [13] and in [14] was “inactive” throughout. For the same compound, the Potency entry in assay [15], in assay [16] and in [17] was “inactive” each time. Moreover, the compound was classed as inactive in assay [4] and in assay [6].
As for `C[C@@H]1[C@H](O)[C@@H](C)/C=C/C=C/CC/C=C/C=C/C=C/C=C/[C@H](O[C@H]2O[C@@H](C)[C@H](O)[C@@H](N)[C@H]2O)CC2O[C@](O)(C[C@@H](O)[C@H](O)CC[C@@H](O)C[C@@H](O)C[C@@H](O)CC(=O)O[C@H]1C)C[C@H](O)[C@H]2C(=O)O`, the Potency result in [2], in assay [5], in [7], in assay [18], in assay [8] and in assay [9] was “inactive” each time. In addition, the Potency result in [10], in assay [11], in [12], in [13], in [15] and in assay [16] was “inactive” in each case. For the same compound, the Potency entry in assay [17] was “inactive”. The outcome in assay [4] and in assay [6] was inactive.
As to `Cc1cc(C)cc(C(=O)OC2C[C@H]3CC[C@@H](C2)N3C)c1` (stereo partly specified), the Potency result in [2], in [5], in assay [19], in assay [7], in [10] and in assay [11] was “inactive” throughout. The Potency result in assay [12], in assay [13], in assay [14] and in assay [17] was “inactive” each time. The compound was classed as inactive in assay [4] and in assay [6]. Further, the Potency was 1.88 µM (active) in assay [18] and 18.8 µM (active) in assay [9].
For the compound `CCCCCc1cc(O)c2c(c1)OC(C)(C)c1ccc(C)cc1-2`, the Potency is 23.7 µM (active) in [2]; 1.68 µM (active) in assay [3]; 13.4 µM (active) in assay [7]; 11.9 µM (active) in [18]; 13.3 µM (active) in assay [8]; 13.3 µM (active) in assay [9]. Besides, the Potency in assay [13] is 29.8 µM (active). Besides, the result in [4] was inactive. Also, the Potency entry in assay [5] and in [17] was “inactive” in each case.
Consider `C1CN(P2(N3CC3)=NP(N3CC3)(N3CC3)=NP(N3CC3)(N3CC3)=N2)CCO1` (stereo unspecified), for which the Potency result in assay [2], in assay [3], in [5], in assay [7], in assay [8] and in assay [9] was “inactive” in each case. Besides, the Potency entry in assay [10], in assay [11], in assay [12], in [13], in [14] and in assay [15] was “inactive” in each case. Moreover, in assay [16], the Potency entry was “inactive”. Besides, in assay [4], the compound was called inactive. Moreover, the Potency in [18] was 0.168 µM (active). The PLD induction in assay [17] is 0.928% [at 7.66 µM].
Consider `C[C@]12CC[C@@H]3c4ccc(OC(=O)N(CCCl)CCCl)cc4CC[C@H]3[C@@H]1CC[C@@H]2OP(=O)(O)O`, for which the Potency is 7.5 µM (active) and 29.8 µM (active) in assay [1]; 21.3 nM [inconclusive] (active) and 16.9 nM [inconclusive] (active) in [11]; 4.7 nM (active) and 16.8 nM (active) in assay [12]. Further, the Potency result in [2], in assay [3], in assay [5], in [19], in assay [20] and in [7] was “inactive” in each case. Moreover, the Potency entry in assay [18], in assay [13], in assay [14], in assay [15], in assay [16] and in [17] was “inactive” in each case. In addition, the result in assay [4] and in [6] was inactive.
With `CCCSc1cc(OC)c(CCN)cc1OC`, the Potency in assay [1] was 32.5 µM (active); in [18], 0.258 µM (active); in [8] it was 29 µM (active); in assay [9], 32.5 µM (active). The Potency entry in assay [5], in [19], in assay [20], in [7], in assay [11] and in assay [13] was “inactive” throughout. Besides, the Potency result in assay [16] and in assay [17] was “inactive” throughout. Further, the compound was classed as inactive in assay [6].
With `CC(C)[C@H]1C(=O)N2CCC[C@H]2[C@]2(O)O[C@](NC(=O)[C@@H]3C[C@@H]4c5cccc6[nH]cc(c56)C[C@H]4N(C)C3)(C(C)C)C(=O)N12`, the Potency entry in assay [1], in assay [2], in assay [5], in [11], in [13] and in [17] was “inactive” in each case. The compound was classed as inactive in [4] and in assay [6]. Besides, the Potency in [18] was 29.8 µM (active); in assay [8], 29.8 µM (active); in assay [9], 29.8 µM (active); in assay [12] it was 11.9 µM (active).
For `O=C1C=C2C=C[C@@H]3C[C@@]2(O1)[C@H]1CCCCN31`, the Potency was 18.8 µM (active) in [2]; 4.25 µM (active) in assay [20]; 10.6 µM (active) in [18]; 11.9 µM (active) in assay [8]; 6.68 µM (active) in [9]; 15 µM (active) in [15]. For the same compound, the Potency result in assay [5], in assay [19], in [7], in assay [10], in assay [11] and in assay [17] was “inactive” each time. In addition, in assay [6], the call was inactive.
For the compound `CCNC1(c2cccs2)CCCCC1=O` (stereo unspecified), the Potency entry in [1], in assay [5], in [19], in assay [20], in [7] and in assay [18] was “inactive” throughout. Also, the Potency entry in assay [8], in assay [9], in [10], in [11], in assay [12] and in assay [13] was “inactive” throughout. Further, the Potency result in assay [14], in assay [15], in assay [16] and in assay [17] was “inactive” each time. Also, the result in [4] and in [6] was inactive.
In the case of `CC(C)C[C@H]1C(=O)N2CCC[C@H]2[C@]2(O)O[C@](NC(=O)[C@@H]3C[C@@H]4c5cccc6[nH]cc(c56)C[C@H]4N(C)C3)(C(C)C)C(=O)N12`, the Potency result in [1], in assay [3], in [5], in assay [7], in [10] and in assay [11] was “inactive” in each case. For the same compound, the Potency entry in assay [12], in assay [13] and in assay [17] was “inactive” in each case. The compound was classed as inactive in [4] and in assay [6]. Further, the Potency in assay [18] is 23.7 µM (active); in assay [8], 29.8 µM (active); in assay [9], 29.8 µM (active).
Regarding `C[C@@H]1[C@H]2Cc3ccc(O)cc3[C@]1(C)CCN2C`, the Potency result in assay [2], in [3], in assay [5], in [19], in [10] and in assay [14] was “inactive” in each case. Further, the Potency result in assay [17] is “inactive”. The outcome in [4] and in [6] was inactive. The Potency in assay [9] was 50.2 µM (active).
With `C[C@@H]1[C@@H]2Cc3ccc(O)cc3[C@@]1(C)CCN2CC1CC1`, the Potency result in assay [1], in assay [2], in assay [3], in assay [5], in assay [19] and in assay [20] was “inactive” throughout. Further, the Potency entry in assay [7], in [18], in assay [8], in assay [9], in [10] and in [14] was “inactive” throughout. Also, the Potency result in [15] and in assay [16] was “inactive” each time. For the same compound, the call in assay [4] and in assay [6] was inactive. In addition, the PLD induction in [17] was 5.17% [at 7.66 µM].
